Where “and” joins values, the source holds several entries; their conditions need not be identical. Identical values can stand only once. Out of some 5,500 compounds screened, about 2,000 (36%) were called active. Roughly 18% stayed inconclusive and do not appear here. Rule as the data show it: active = normalized growth mostly below about 0.91 (no sharp cut-off); inconclusive = no clear call, values can overlap the other calls; inactive = mostly above about 0.92. The list shows a part of the results.
Test: chemical genetic growth profiling, strain panel (AID 1159580);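 also: tested at 20 µM; growth read once vehicle control cultures reached saturation at 30 °C; 1 = growth at the plate median or of vehicle wells; lower values mean less growth of the strain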
Details: S. cerevisiae deletion strains, growth OD

Measured: normalized growth

CC(C)CC(N(C)C)C1(c2ccc(Cl)cc2)CCC1 (stereo unspecified)
inactive: locus YAL013W, strain DEP1, stronger effect = lower value 1 | locus YAL021C, strain ccr4, stronger effect = lower value 0.987 | locus YAL026C, strain drs2, stronger effect = lower value 1.01 | locus YAL030W, strain snc1, stronger effect = lower value 1.01 | locus YBL061C, strain skt5, stronger effect = lower value 1 | locus YBR009C, strain hhf1, stronger effect = lower value 1 | locus YBR021W, strain FUR4, stronger effect = lower value 0.952 | locus YBR023C, strain chs3, stronger effect = lower value 1.01 | locus YBR171W, strain sec66, stronger effect = lower value 1.01 | locus YBR229C, strain ROT2, stronger effect = lower value 0.999 | locus YBR231C, strain swc5, stronger effect = lower value 1.02 | locus YBR279W, strain paf1, stronger effect = lower value 1.01 | locus YCL011C, strain gbp2, stronger effect = lower value 0.999 | locus YCL016C, strain dcc1, stronger effect = lower value 0.994 | locus YCL029C, strain bik1, stronger effect = lower value 1.02 | locus YCL069W, strain vba3, stronger effect = lower value 1 | locus YCR088W, strain abp1, stronger effect = lower value 1.02 | locus YDL005C, strain med2, stronger effect = lower value 1.01 | locus YDL035C, strain GPR1, stronger effect = lower value 1.02 | locus YDL040C, strain nat1, stronger effect = lower value 0.999 | locus YDL074C, strain BRE1, stronger effect = lower value 1 | locus YDL101C, strain DUN1, stronger effect = lower value 1 | locus YDL134C, strain PPH21, stronger effect = lower value 1.01 | locus YDL185W, strain tfp1, stronger effect = lower value 1.01 | locus YDL192W, strain arf1, stronger effect = lower value 1.02 | locus YDR001C, strain nth1, stronger effect = lower value 0.994 | locus YDR069C, strain doa4, stronger effect = lower value 1.03 | locus YDR101C, strain arx1, stronger effect = lower value 1.01 | locus YDR137W, strain rgp1, stronger effect = lower value 1.12 | locus YDR150W, strain NUM1, stronger effect = lower value 1.01 | locus YDR159W, strain sac3, stronger effect = lower value 0.994 | locus YDR162C, strain NBP2, stronger effect = lower value 0.99 | locus YDR195W, strain ref2 1.04 | locus YDR297W, strain sur2, stronger effect = lower value 1.01 | locus YDR318W, strain mcm21, stronger effect = lower value 1.02 | locus YDR334W, strain swr1, stronger effect = lower value 1.01 | locus YDR335W, strain msn5, stronger effect = lower value 1 | locus YDR388W, stronger effect = lower value 1.02 | locus YDR392W, strain spt3, stronger effect = lower value 0.976 | locus YDR502C, strain sam2, stronger effect = lower value 1.01 | locus YEL003W, strain gim4, stronger effect = lower value 1 | locus YEL037C, strain rad23, stronger effect = lower value 1.01 | locus YEL061C, strain CIN8 (second series), stronger effect = lower value 1 | locus YEL061C, strain CIN8, stronger effect = lower value 0.993 | locus YER015W, strain faa2, stronger effect = lower value 0.982 | locus YER016W, strain bim1, stronger effect = lower value 1 | locus YER110C, stronger effect = lower value 1.01 | locus YER111C, strain swi4, stronger effect = lower value 1.01 | locus YER155C, strain BEM2 (second series), stronger effect = lower value 1.03 | locus YER155C, strain BEM2, stronger effect = lower value 0.969 | locus YER167W, strain BCK2, stronger effect = lower value 0.983 | locus YFR010W, strain ubp6, stronger effect = lower value 1.02 | locus YGL078C, strain dbp3, stronger effect = lower value 1 | locus YGL086W, strain mad1, stronger effect = lower value 1.01 | locus YGL167C, strain pmr1, stronger effect = lower value 0.997 | locus YGL173C, strain kem1, stronger effect = lower value 1 | locus YGL227W, strain vid30, stronger effect = lower value 1.01 | locus YGL240W, strain doc1, stronger effect = lower value 1.03 | locus YGL248W, strain PDE1, stronger effect = lower value 0.999 | locus YGL253W, strain hxk2, stronger effect = lower value 1 | locus YGR078C, strain PAC10, stronger effect = lower value 1.01 | locus YGR135W, strain pre9, stronger effect = lower value 1.02 | locus YGR229C, strain SMI1, stronger effect = lower value 0.986 | locus YGR252W, strain gcn5, stronger effect = lower value 1.03 | locus YHR013C, strain ard1, stronger effect = lower value 1.02 | locus YHR027C, strain rpn1, stronger effect = lower value 1 | locus YHR030C, strain SLT2, stronger effect = lower value 1.01 and 1.02 | locus YHR079C, strain IRE1 (second series), stronger effect = lower value 1.01 | locus YHR079C, strain IRE1, stronger effect = lower value 1.01 | locus YHR094C, strain hxt1, stronger effect = lower value 1.01 | locus YHR129C, strain ARP1, stronger effect = lower value 1 | locus YHR142W, strain chs7, stronger effect = lower value 1 | locus YHR200W, strain rpn10, stronger effect = lower value 1.02 | locus YIL066C, strain RNR3, stronger effect = lower value 0.997 | locus YIL073C, strain SPO22, stronger effect = lower value 1.02 | locus YIL125W, strain kgd1, stronger effect = lower value 1 | locus YIR030C, strain dcg1, stronger effect = lower value 1.01 | locus YJL092W, strain hpr5, stronger effect = lower value 1 | locus YJL095W, strain BCK1 (second series), stronger effect = lower value 1 | locus YJL095W, strain BCK1, stronger effect = lower value 1.01 and 0.998 | locus YJL115W, strain asf1, stronger effect = lower value 1.02 | locus YJL129C, strain trk1, stronger effect = lower value 1.03 | locus YJL134W, strain LCB3, stronger effect = lower value 1 | locus YJL154C, strain vps35, stronger effect = lower value 1.01 | locus YJL164C, strain tpk1, stronger effect = lower value 0.995 | locus YJL166W, strain qcr8, stronger effect = lower value 1.02 | locus YJL168C, strain set2, stronger effect = lower value 1.01 | locus YJL187C, strain SWE1 (second series), stronger effect = lower value 1.01 | locus YJL187C, strain SWE1, stronger effect = lower value 1.01 | locus YJR043C, strain POL32, stronger effect = lower value 0.999 | locus YJR066W, strain TOR1, stronger effect = lower value 0.961
